# Data: PubChem BioAssay
# Calls of active or inactive are those of the source. Unless noted, no rule for the calls is given here.
# What was measured:
# [1] = tested on: Wnt5a (protein binding on small-molecule microarray); assay: Wnt5a binders on small-molecule microarray, primary screen, biophysical, 635/667 nm fluorescence (AID 1142); details: 635 nm fluorescence, higher = more signal;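 also: fluorescence read at 667 nm with signal to noise per printed feature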
# [2] = cell viability in Huh7 cells, primary screen, cytotoxicity control for HCV replication inhibitor project, CellTiter-Glo luminescence, basal, 48 h (AID 1143); details: Huh7 HCV replicon, higher = more signal, called active from +8 up or from −8 down;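 also: Huh7 hepatoma cells carrying a hepatitis C replication reporter with no stimulus; test concentration not given here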
# [3] = P. aeruginosa biofilm formation inhibitors, primary screen, PAO1 strain, BacTiter-Glo luminescence, LB-PBS (AID 1144); details: 12 h, higher = more signal
# [4] = CREB reporter modulators without forskolin, primary screen, cell-based, PC12, CRE-LacZ reporter, unstimulated (AID 1145); details: no forskolin, luminescence, 4.5 h, higher = more signal, called active from +8 up or from −8 down
# [5] = CREB reporter modulators under forskolin, primary screen, cell-based, PC12, CRE-LacZ reporter, forskolin-stimulated (AID 1146); details: luminescence, 4.5 h, higher = more signal, called active from +8 up or from −8 down;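 also: PC12 cells with 6xCRE LacZ reporter stimulated by forskolin 10 µM; beta-galactosidase reporter signal reflecting CREB driven transcription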
# [6] = target: Streptavidin (Streptomyces avidinii) (UniProt P22629); assay: streptavidin binders on small-molecule microarray, primary screen, artefact control for SMM compound annotation, biophysical, 635/667 nm fluorescence (AID 1147); details: streptavidin binding, higher = more signal;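 also: signal reflects streptavidin binding to arrayed compounds as a control protein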
# [7] = small-molecule binders of probe aInhba, primary screen, biochemical, small-molecule microarray, 635/667 nm fluorescence (AID 1148); details: higher = more signal;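 also: score merges 667nm spot fluorescence with signal-to-noise for antibody binding to printed compounds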
# Torsin-1A (Homo sapiens) [8] = target: Torsin-1A (Homo sapiens) (UniProt O14656); assay: torsin A binders from cell lysate, primary screen, small-molecule microarray, wild-type, 635/667 nm (AID 1149); details: COS7 hTOR1A-WT lysate, 635 nm fluorescence, higher = more signal
# Torsin-1A (Homo sapiens) [9] = target: Torsin-1A (Homo sapiens) (UniProt O14656); assay: small-molecule binders of mutant TOR1A in lysate, primary screen, cell lysate, small-molecule microarray, COS7 lysate, 635/667 nm fluorescence (AID 1150); details: COS7 hTOR1A mutant lysate, 635 nm fluorescence, higher = more signal;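 also: score pools 667 nm emission and signal to noise measuring lysate protein binding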
# [10] = tested on: Sonic hedgehog protein (Shh); assay: small-molecule binders of Shh protein, primary screen, biochemical, small-molecule microarray, 635/667 nm fluorescence (AID 1151); details: small-molecule microarray binding, 635 nm fluorescence; higher = more signal;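 also: Shh protein binding to compounds spotted on small-molecule microarray slides; score combines spot fluorescence intensity with signal-to-noise across triplicate slides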
# [11] = E. coli DRC41 culture turbidity changes, primary screen, E. coli filamentation inducer project, strain DRC41, OD650, 48 h (AID 1152);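 also: E. coli MC1000 strain DRC41 lacking acrAB efflux pump and sulA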; details: E. coli DRC41 (acrAB sulA), higher = more signal, called active from +8 up or from −8 down
# [12] = small-molecule binders of probe aLefty1, primary screen, biochemical, small-molecule microarray, 635/667 nm fluorescence (AID 1153); details: higher = more signal;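 also: score merges spot fluorescence with signal-to-noise ratio from the scanned slide images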
# [13] = PSAC antagonists in infected red cells, primary screen, cell-based, P. falciparum Indochina, OD700, 1 h (AID 1154); details: P. falciparum Indochina infected RBC osmotic lysis, higher = more signal, called active from +8 up or from −8 down
# [14] = PSAC antagonists in infected red cells, primary screen, cell-based, P. falciparum Indochina, OD700, 2 h (AID 1155);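 also: lysis reports solute entry through the parasite surface anion channel PSAC; channel blockers reduce lysis of infected cells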; details: P. falciparum Indochina infected erythrocytes, osmotic lysis OD700; higher = more signal, called active from +8 up or from −8 down
# [15] = osmotic lysis modulators in infected erythrocytes, primary screen, PSAC antagonist project, cell-based, P. falciparum Indochina, OD700, 3 h (AID 1156); details: higher = more signal, called active from +8 up or from −8 down
# [16] = PSAC antagonists in infected red cells, primary screen, cell-based, P. falciparum Indochina, OD700, 18 h (AID 1157); details: P. falciparum Indochina infected erythrocytes, osmotic lysis OD700, 18 h; higher = more signal, called active from +8 up or from −8 down
# [17] = modulators of S6 phosphorylation in cells, primary screen, cell-based, A549, cytoblot, luminescence, serum-stimulated (AID 1158); details: A549 phospho-S6 cytoblot, 5 h, higher = more signal;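 also: serum-stimulated A549 lung adenocarcinoma cells; signal is phosphorylated S6 detected by cytoblot immunostaining with HRP secondary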
# [18] = target: NADPH oxidase 2 (Homo sapiens) (UniProt P04839); assay: NOX2-dependent H2O2 signal modulators, primary screen, NOX inhibitor project, cell-based, HEK293-NOX2, PMA-stimulated, Amplex Red fluorescence (AID 1159); details: 45 min, higher = more signal, called active from +8 up or from −8 down; also: test concentration not given here
# [19] = target: NADPH oxidase 4 (Homo sapiens) (UniProt Q9NPH5); assay: NOX4-dependent H2O2 signal modulators, primary screen, NOX inhibitor project, cell-based, HEK293-NOX4, tetracycline-induced, Amplex Red fluorescence (AID 1160); details: 45 min, higher = more signal, called active from +8 up or from −8 down
# [20] = target: NADPH oxidase 5 (Homo sapiens) (UniProt Q96PH1); assay: NOX5-dependent H2O2 signal modulators, primary screen, NOX inhibitor project, cell-based, HEK293-NOX5, Amplex Red fluorescence (AID 1161); details: HEK293-NOX5, ionomycin, 45 min, higher = more signal
# Chain of NADPH oxidase 5 (Homo sapiens) (Q96PH1 whole entry, looked up): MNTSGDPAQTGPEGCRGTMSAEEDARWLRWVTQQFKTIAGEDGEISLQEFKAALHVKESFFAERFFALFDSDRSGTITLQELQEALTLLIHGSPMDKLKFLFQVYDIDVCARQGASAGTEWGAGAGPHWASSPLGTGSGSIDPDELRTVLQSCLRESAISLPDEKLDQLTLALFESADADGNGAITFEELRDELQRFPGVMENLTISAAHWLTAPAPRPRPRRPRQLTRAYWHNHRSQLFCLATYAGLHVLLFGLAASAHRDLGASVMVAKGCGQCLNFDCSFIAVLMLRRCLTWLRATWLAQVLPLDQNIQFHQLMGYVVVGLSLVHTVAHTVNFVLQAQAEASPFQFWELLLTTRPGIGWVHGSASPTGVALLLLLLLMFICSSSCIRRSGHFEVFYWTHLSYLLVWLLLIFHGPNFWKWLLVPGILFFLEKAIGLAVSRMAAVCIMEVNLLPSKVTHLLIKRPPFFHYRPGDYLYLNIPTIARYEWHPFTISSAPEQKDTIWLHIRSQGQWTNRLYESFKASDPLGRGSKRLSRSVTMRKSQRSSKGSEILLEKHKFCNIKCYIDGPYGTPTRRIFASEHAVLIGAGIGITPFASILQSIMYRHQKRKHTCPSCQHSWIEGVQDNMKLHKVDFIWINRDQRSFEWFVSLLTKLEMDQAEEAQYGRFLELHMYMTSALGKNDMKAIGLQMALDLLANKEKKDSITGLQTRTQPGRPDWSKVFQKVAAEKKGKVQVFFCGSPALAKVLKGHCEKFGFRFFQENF
# Chain of NADPH oxidase 4 (Homo sapiens) (Q9NPH5 whole entry, looked up): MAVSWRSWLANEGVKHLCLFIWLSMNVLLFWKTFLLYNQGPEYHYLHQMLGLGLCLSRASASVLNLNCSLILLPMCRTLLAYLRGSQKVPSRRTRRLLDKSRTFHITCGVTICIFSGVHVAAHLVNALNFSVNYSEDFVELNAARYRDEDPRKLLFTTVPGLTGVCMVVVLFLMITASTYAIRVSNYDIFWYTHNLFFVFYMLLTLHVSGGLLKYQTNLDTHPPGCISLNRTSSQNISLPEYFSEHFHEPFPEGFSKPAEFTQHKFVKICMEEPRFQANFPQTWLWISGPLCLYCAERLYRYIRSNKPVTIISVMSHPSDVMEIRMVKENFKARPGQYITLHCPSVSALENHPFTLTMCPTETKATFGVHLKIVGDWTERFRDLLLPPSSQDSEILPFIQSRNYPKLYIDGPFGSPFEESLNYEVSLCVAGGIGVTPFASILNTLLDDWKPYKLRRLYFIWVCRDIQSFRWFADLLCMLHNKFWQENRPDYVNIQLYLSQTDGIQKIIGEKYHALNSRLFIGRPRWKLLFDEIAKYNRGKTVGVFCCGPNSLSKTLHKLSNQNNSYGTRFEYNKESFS
# Chain of Streptavidin (Streptomyces avidinii) (P22629 whole entry, looked up): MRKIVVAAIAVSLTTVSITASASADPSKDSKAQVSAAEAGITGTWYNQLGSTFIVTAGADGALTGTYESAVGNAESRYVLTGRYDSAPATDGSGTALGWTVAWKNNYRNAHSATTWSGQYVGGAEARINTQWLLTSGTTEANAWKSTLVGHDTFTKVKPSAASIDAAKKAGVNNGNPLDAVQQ
# Chain of Torsin-1A (Homo sapiens) (O14656 whole entry, looked up): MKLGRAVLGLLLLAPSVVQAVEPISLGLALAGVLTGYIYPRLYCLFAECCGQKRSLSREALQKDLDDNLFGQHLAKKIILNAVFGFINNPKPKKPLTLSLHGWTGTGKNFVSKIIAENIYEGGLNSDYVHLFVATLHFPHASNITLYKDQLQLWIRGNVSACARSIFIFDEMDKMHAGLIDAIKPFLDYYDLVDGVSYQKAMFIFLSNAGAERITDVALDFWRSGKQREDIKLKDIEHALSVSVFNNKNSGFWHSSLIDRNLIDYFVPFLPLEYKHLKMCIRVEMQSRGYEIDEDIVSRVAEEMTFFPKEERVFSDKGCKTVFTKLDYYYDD
# Chain of NADPH oxidase 2 (Homo sapiens) (P04839 whole entry, looked up): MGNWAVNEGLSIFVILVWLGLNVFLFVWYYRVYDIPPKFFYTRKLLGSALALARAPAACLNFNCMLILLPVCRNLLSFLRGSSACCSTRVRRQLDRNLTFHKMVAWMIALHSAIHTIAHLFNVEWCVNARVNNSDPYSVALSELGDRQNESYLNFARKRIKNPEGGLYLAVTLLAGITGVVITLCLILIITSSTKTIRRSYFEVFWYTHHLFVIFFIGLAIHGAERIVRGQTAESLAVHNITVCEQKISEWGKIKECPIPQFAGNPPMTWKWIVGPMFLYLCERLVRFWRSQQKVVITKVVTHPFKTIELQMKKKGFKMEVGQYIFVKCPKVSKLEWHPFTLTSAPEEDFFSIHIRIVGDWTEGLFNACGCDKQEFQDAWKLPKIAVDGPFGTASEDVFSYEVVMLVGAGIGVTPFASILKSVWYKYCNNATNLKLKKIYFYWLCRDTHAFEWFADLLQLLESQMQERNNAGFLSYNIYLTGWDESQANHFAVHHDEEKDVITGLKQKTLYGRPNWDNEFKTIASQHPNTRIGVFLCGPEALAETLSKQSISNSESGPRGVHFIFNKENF
Structure (SMILES),composite z-score [1],z-score [2],z-score [3],z-score [4],z-score [5],composite z-score [6],composite z-score [7],composite z-score (Torsin-1A (Homo sapiens) [8]),composite z-score (Torsin-1A (Homo sapiens) [9]),composite z-score [10],z-score [11],composite z-score [12],z-score [13],z-score [14],z-score [15],z-score [16],z-score [17],z-score [18],z-score [19],z-score [20]
C=CCC(OC(C)=O)[C@@H]1[C@@H](N(Cc2ccc(-c3ccccc3)cc2)C(=O)c2cccc3ccccc23)c2cc(OCCCO)ccc2N1C(=O)c1ccc(-c2ccccc2)cc1 (stereo not given in full),0.0826,-1.6 (inactive),-0.915 (inactive),0.6 (inactive),-0.531 (inactive),0.232,0.0979,-0.0396,0.499,0.362,0.82 (inactive),0.46,0.353 (inactive),1.06 (inactive),-0.291 (inactive),0.358 (inactive),0.121,0.299 (inactive),-0.394 (inactive),-4.31
CCCC[C@@H]1C[C@H]1[C@@H](NC(=O)c1ccco1)c1ccc(-c2ccccc2)cc1,-0.0076,-2.51 (inactive),0.0577 (inactive),0.766 (inactive),0.576 (inactive),0.483,0.033,0.618,0.952,-0.308,-1.73 (inactive),0.142,-0.38 (inactive),-0.912 (inactive),1.59 (inactive),-1.91 (inactive),1.28,-4.04 (inactive),-3.5 (inactive),-2
Cc1ccc(S[C@]2(C(=O)NC3CC3)CC(=O)N(Cc3ccccc3)[C@@H]2c2ccc(CO)cc2I)cc1,-0.232,-2.1 (inactive),-0.0682 (inactive),1.04 (inactive),1.03 (inactive),-0.716,0.235,-1.19,-1.63,-0.517,1.24 (inactive),0.238,7.63 (inactive),1.12 (inactive),-0.282 (inactive),0.401 (inactive),0.402,1.7 (inactive),-1.16 (inactive),1.1
COCCOC(=O)N1C(=O)[C@@]2(c3cc(C#CCC(C(=O)OC)C(=O)OC)ccc31)[C@H](c1ccccc1OCCO)N1[C@H](c3ccccc3)[C@H](c3ccccc3)OC(=O)[C@H]1[C@@H]2C(=O)N1CCN(c2ncccn2)CC1,0.621,-4.45 (inactive),-1.09 (inactive),-0.479 (inactive),1.7 (inactive),0.635,0.0384,1.01,1.19,1.89,1.2 (inactive),1.16,2.83 (inactive),1.11 (inactive),1.28 (inactive),0.851 (inactive),-0.139,0.823 (inactive),0.656 (inactive),1.27
NC(=O)NCC#Cc1ccc2c(c1)[C@]1(C(=O)N2)[C@H](c2ccccc2OCCO)N2[C@H](c3ccccc3)[C@H](c3ccccc3)OC(=O)[C@H]2[C@@H]1C(=O)Nc1nc2ccccc2s1,-0.0307,0.0402 (inactive),-1.39 (inactive),-0.0784 (inactive),0.335 (inactive),0.441,0.0314,-0.671,0.0313,0.812,0.726 (inactive),0.0692,1.19 (inactive),1.36 (inactive),-5.62 (inactive),1.28 (inactive),-0.0906,1.95 (inactive),1.32 (inactive),0.883
